Measurements as given in paper PMC7862700, “An all-to-all approach to the identification of sequence-specific readers for epigenetic DNA modifications on cytosine”.

How the values were obtained:
Experiment in all cases: DAPPL (digital affinity profiling via proximity ligation, sequencing); 10 mM Tris-HCl pH 7.5, 50 mM NaCl, 1 mM DTT, 4% glycerol, room temperature, 30 min; GST-TFs on glutathione beads, 16-mer random dsDNA library, 0.1% formaldehyde crosslink after washing; high values mean tight binding
Details in all cases: protein: recombinant; tags: N-terminal GST; dsDNA, one strand shown
[1] = target: T1, FLI1 (Homo sapiens, UniProt Q01543 1-452)
T1 sequence: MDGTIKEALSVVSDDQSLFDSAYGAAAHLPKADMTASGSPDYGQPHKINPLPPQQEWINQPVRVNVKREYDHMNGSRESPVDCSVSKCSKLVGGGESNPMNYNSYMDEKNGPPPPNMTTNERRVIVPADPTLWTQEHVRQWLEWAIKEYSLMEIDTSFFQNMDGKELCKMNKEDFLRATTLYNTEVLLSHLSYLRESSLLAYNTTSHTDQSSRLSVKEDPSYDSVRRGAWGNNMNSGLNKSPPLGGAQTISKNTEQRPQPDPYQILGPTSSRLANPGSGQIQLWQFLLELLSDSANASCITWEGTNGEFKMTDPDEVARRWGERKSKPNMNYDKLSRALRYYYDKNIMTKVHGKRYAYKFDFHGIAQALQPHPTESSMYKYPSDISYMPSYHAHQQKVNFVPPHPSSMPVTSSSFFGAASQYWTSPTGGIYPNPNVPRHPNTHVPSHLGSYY
Outline: (§1)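 Human transcription factors were made in yeast as GST fusions, captured on glutathione beads and barcoded with DNA. With a tag-only sample included, the pool was incubated with 200 nmole of a random double-stranded 16-mer DNA library in Tris/NaCl/DTT/glycerol buffer at room temperature for 30 min, then crosslinked with 0.1% formaldehyde after washing, ligated by proximity, amplified and sequenced. For binding signal, each hexamer's read frequency for a factor is divided by its frequency for the tag-only sample.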

[2] = target: T2, ELK1 (Homo sapiens, UniProt P19419 1-428)
T2 sequence: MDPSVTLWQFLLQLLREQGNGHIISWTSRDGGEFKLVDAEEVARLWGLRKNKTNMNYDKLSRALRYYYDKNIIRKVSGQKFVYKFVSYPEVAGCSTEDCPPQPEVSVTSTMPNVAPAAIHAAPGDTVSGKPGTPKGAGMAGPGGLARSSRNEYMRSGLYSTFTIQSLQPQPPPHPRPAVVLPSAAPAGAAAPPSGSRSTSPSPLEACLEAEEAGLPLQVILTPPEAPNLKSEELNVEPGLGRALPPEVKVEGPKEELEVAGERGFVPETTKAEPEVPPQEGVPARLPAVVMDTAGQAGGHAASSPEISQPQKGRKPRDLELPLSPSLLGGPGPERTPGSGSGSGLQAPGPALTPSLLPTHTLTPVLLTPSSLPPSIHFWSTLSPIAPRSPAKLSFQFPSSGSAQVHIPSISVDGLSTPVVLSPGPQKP
Outline: as §1

[3] = target: T3, GABPA (Homo sapiens, UniProt Q06546 1-454)
T3 sequence: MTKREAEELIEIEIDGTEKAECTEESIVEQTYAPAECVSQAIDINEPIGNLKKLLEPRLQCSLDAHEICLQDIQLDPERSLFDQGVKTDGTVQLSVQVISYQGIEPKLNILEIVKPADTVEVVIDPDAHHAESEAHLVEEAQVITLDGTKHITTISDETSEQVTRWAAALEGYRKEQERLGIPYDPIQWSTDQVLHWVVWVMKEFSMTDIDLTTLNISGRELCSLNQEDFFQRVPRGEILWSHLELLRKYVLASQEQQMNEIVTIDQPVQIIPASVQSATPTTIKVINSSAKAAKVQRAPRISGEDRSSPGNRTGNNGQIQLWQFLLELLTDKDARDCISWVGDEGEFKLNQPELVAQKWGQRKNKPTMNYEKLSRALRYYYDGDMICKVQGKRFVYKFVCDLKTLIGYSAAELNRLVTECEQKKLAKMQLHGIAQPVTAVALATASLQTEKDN
Outline: as §1

[4] = target: T4, ERG (Homo sapiens, UniProt P11308 1-479)
T4 sequence: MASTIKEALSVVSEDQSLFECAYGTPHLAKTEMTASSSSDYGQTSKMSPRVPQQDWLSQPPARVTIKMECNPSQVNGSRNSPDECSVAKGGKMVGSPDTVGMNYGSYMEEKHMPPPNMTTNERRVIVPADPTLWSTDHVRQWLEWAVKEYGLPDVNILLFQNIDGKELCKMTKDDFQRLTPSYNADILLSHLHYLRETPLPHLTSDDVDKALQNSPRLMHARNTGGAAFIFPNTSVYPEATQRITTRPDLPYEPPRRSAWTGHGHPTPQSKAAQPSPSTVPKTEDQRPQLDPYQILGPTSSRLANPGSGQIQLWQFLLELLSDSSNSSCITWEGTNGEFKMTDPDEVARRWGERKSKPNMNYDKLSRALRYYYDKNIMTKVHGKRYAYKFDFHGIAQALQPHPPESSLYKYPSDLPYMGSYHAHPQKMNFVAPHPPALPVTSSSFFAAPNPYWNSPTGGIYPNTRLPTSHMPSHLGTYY
Outline: as §1

[5] = target: ELF1 (Homo sapiens, UniProt P32519 1-619)
Outline: as §1

[6] = target: T5, EHF (Homo sapiens, UniProt Q9NZC4 1-300)
T5 sequence: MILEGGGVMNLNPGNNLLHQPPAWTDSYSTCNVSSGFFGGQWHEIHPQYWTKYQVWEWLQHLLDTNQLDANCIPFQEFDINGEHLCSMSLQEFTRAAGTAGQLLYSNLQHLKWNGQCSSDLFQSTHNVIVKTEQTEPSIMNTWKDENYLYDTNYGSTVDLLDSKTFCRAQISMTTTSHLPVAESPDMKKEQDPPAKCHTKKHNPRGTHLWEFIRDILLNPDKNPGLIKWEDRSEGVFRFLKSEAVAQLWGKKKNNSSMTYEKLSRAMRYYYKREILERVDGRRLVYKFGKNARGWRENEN
Outline: as §1

[7] = target: SPI1 (Homo sapiens, UniProt P17947 1-270)
Outline: as §1

[8] = target: SPIB (Homo sapiens, UniProt Q01892 1-262)
Outline: as §1

[9] = target: T6, ELK3 (Homo sapiens, UniProt P41970 1-407)
T6 sequence: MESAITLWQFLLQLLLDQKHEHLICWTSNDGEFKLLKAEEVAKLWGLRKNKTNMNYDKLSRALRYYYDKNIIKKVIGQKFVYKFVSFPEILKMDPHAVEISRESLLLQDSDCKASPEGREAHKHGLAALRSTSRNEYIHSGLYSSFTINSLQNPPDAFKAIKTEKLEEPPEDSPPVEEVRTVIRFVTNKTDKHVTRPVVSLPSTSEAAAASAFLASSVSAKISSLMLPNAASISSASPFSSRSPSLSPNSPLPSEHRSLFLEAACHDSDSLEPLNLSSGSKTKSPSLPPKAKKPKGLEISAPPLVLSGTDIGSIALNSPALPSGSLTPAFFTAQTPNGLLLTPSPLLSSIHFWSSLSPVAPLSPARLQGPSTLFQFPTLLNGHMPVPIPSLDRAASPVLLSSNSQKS
Outline: as §1

[10] = target: T7, FEV (Homo sapiens, UniProt Q99581 1-238)
T7 sequence: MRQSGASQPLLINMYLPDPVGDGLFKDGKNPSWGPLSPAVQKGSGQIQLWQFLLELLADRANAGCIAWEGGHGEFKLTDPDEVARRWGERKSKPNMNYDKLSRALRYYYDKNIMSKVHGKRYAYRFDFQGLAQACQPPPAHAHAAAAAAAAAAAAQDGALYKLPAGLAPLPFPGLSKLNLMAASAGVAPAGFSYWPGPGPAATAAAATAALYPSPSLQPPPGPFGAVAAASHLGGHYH
Outline: as §1

[11] = target: ETV5 (Homo sapiens, UniProt P41161 1-510)
Outline: as §1

[12] = target: T8, SPIC (Homo sapiens, UniProt Q8N5J4 1-248)
T8 sequence: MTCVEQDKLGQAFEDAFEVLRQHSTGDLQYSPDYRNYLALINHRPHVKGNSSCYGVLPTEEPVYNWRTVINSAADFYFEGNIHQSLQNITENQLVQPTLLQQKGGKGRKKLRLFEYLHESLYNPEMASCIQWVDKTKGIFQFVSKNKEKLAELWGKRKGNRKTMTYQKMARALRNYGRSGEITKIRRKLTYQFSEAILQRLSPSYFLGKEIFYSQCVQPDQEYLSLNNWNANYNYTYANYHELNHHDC
Outline: as §1

[13] = target: ELF4 (Homo sapiens, UniProt Q99607 1-663)
Outline: as §1

[14] = target: T9, ELK4 (Homo sapiens, UniProt P28324-2 1-405)
T9 sequence: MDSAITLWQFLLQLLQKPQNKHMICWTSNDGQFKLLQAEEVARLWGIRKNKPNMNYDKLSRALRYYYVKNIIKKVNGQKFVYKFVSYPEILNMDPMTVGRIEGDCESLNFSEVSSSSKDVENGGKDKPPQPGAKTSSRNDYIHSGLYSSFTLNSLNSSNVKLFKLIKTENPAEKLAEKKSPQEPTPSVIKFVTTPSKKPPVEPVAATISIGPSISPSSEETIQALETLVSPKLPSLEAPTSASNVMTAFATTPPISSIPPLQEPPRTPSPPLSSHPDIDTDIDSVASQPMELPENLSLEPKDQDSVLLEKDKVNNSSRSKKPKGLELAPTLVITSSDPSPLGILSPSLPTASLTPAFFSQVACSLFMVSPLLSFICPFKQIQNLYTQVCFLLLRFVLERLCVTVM
Outline: as §1

[15] = target: T10, ETV2 (Homo sapiens, UniProt O00321 1-342)
T10 sequence: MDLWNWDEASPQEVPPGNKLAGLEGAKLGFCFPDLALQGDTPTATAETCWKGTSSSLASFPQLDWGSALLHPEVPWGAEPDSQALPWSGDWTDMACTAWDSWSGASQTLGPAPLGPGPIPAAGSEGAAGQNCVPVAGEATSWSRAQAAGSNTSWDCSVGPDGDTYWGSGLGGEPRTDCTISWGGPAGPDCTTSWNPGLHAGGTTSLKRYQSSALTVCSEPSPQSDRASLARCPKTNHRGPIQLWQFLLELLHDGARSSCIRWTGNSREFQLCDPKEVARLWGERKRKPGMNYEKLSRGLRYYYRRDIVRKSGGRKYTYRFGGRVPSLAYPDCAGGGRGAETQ
Outline: as §1

[16] = target: T11, ELF3 (Homo sapiens, UniProt P78545 1-371)
T11 sequence: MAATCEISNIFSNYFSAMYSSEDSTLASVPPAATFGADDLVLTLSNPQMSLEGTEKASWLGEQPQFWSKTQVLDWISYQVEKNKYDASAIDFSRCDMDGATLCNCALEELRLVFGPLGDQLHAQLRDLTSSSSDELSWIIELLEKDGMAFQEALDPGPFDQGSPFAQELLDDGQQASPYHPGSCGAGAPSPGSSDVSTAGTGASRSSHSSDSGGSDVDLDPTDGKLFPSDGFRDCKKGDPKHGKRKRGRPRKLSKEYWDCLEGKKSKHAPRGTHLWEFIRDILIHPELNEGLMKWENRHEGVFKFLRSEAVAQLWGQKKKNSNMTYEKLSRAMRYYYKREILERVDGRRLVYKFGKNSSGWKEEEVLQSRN
Outline: as §1

[17] = target: CRX (Homo sapiens, UniProt O43186 1-299)
Outline: as §1

[18] = target: ETV1 (Homo sapiens, UniProt P50549 1-477)
Outline: as §1

SPIB, sequence (Q01892 whole entry): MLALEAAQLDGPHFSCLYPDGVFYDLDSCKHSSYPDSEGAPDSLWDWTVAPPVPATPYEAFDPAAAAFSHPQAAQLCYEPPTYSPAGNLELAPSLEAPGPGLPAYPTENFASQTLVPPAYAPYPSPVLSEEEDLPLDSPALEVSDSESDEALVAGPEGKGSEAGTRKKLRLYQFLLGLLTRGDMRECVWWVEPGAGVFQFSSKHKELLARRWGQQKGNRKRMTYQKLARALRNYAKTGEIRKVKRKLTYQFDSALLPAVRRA
ELF1, sequence (P32519 whole entry): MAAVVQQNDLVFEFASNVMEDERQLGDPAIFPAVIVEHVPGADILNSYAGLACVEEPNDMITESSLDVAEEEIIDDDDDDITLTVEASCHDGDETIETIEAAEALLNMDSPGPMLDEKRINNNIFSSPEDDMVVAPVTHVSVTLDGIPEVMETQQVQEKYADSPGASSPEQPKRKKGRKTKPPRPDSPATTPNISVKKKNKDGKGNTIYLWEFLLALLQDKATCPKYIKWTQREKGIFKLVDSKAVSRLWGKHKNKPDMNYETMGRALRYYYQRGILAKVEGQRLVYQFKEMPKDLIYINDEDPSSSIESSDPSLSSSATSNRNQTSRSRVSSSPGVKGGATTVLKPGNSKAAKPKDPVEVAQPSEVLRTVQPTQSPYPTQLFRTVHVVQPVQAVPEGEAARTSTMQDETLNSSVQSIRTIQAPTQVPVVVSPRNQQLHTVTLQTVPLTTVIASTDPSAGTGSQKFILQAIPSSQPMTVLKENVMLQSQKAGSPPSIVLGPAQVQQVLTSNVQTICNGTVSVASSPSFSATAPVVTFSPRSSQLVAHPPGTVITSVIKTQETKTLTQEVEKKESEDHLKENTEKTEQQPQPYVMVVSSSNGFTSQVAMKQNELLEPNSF
ETV1, sequence (P50549 whole entry): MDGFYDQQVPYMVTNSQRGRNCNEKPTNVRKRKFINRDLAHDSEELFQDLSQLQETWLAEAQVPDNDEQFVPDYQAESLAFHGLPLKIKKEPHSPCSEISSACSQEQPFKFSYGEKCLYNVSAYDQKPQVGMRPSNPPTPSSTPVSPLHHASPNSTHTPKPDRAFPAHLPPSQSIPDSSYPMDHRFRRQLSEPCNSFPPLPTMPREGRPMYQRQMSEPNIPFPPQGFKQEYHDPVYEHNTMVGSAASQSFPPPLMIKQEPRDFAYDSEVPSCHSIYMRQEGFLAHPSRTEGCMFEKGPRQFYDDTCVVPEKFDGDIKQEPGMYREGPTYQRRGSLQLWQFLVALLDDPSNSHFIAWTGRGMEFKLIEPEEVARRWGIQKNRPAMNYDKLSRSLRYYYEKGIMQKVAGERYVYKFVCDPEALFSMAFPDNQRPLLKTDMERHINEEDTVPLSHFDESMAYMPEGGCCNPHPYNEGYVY
ETV5, sequence (P41161 whole entry): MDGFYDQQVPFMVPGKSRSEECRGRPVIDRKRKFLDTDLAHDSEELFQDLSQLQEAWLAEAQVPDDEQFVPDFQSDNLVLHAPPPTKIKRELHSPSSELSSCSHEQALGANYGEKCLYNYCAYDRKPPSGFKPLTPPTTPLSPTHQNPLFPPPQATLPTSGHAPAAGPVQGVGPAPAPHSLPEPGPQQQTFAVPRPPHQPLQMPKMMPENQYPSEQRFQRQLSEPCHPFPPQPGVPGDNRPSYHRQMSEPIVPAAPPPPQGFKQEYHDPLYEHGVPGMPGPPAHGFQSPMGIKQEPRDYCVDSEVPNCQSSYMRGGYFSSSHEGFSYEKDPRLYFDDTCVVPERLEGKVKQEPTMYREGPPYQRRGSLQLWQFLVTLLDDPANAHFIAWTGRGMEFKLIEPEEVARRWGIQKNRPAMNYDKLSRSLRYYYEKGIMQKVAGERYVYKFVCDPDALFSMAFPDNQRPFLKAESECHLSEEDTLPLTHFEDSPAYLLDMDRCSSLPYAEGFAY
CRX, sequence (O43186 whole entry): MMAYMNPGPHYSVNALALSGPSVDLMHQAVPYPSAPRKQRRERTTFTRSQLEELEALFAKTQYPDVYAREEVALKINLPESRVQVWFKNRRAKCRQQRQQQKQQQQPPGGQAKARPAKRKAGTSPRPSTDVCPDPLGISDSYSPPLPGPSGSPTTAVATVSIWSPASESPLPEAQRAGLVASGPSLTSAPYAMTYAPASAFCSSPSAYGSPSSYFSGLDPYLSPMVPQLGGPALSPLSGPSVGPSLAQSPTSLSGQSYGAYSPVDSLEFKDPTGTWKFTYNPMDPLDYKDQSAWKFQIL
ELF4, sequence (Q99607 whole entry): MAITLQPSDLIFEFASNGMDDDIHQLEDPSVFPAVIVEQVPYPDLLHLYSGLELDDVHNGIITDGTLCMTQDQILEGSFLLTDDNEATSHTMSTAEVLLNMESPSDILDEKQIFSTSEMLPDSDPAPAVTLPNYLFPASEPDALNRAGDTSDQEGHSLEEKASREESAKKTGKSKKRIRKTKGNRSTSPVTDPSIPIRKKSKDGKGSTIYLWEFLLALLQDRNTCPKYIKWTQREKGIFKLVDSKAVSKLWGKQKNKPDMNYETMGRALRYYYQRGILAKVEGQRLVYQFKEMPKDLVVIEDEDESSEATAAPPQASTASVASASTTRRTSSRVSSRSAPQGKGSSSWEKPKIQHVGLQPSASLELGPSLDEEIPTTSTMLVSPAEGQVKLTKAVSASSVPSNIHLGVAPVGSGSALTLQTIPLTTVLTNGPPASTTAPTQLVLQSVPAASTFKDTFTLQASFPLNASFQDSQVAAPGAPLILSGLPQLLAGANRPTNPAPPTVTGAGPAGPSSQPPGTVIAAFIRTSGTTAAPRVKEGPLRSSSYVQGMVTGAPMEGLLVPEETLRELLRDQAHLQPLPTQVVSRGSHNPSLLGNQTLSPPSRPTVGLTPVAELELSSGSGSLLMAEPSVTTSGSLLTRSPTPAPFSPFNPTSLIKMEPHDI

TACGGA
binding signal [1]: 1.26 fold enrichment (6-mer frequency, TF over GST control)
binding signal [2]: 1.25 fold enrichment (6-mer frequency, TF over GST control)
binding signal [3]: 1.21 fold enrichment (6-mer frequency, TF over GST control)
binding signal [4]: 1.37 fold enrichment (6-mer frequency, TF over GST control)
binding signal [5]: 1.3 fold enrichment (6-mer frequency, TF over GST control)
binding signal [6]: 1.45 fold enrichment (6-mer frequency, TF over GST control)
binding signal [7]: 1.56 fold enrichment (6-mer frequency, TF over GST control)
binding signal [8]: 1.48 fold enrichment (6-mer frequency, TF over GST control)
binding signal [9]: 1.43 fold enrichment (6-mer frequency, TF over GST control)
binding signal [10]: 1.26 fold enrichment (6-mer frequency, TF over GST control)
binding signal [11]: 1.34 fold enrichment (6-mer frequency, TF over GST control)
binding signal [12]: 1.21 fold enrichment (6-mer frequency, TF over GST control)
binding signal [13]: 1.25 fold enrichment (6-mer frequency, TF over GST control)
binding signal [14]: 1.15 fold enrichment (6-mer frequency, TF over GST control)
binding signal [15]: 1.42 fold enrichment (6-mer frequency, TF over GST control)
binding signal [16]: 1.42 fold enrichment (6-mer frequency, TF over GST control)
binding signal [17]: 1 fold enrichment (6-mer frequency, TF over GST control)
binding signal [18]: 1.39 fold enrichment (6-mer frequency, TF over GST control)
